# Compound activity (PubChem BioAssay)
# TIM10 inh – inhibits growth of TIM10 yeast strain. S. cerevisiae TIM10 strain growth, BacTiter-Glo luminescence, 24 h. inhibition, % at 10 µM. actives 1.4% (n = 330,000). AID 463195;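 active = inhibition of 40% or more at the single tested concentration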;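 note: wild-type TIM10 isogenic control strain grown at permissive 25 °C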
# PfHsp90 yeast 2 – inhibits growth of yeast expressing Plasmodium falciparum Hsp90; S. cerevisiae expressing PfHsp90, BacTiter-Glo ATP, 48 h; yeast lacking PDR1 and PDR3 efflux regulators; inhibition, % at 9.4 µM; actives 0.32% (n = 310,000);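 active = every replicate shows inhibition above about 80%, whatever the replicate mean, limit read from the data; inconclusive = mean inhibition reaches the set limit but some replicate falls short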;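 note: 0% = DMSO neutral controls and 100% = 20 µM radicicol positive controls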
# tim23-1 inh – tim23-1 yeast growth inhibition | S. cerevisiae tim23-1 growth, BacTiter-Glo luminescence, 24 h | inhibition, % at 20 µM | actives 1.3% (n = 330,000);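 active = growth inhibition of the mutant yeast at or above 50%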;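 note: temperature-sensitive mutant grown at 25 °C; plate controls were DMSO-treated mutant yeast for no effect and medium wells lacking yeast for full effect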
# SKKanGAS inh – blocks kanamycin growth of S. pyogenes SKKanGAS strain; BacTiter-Glo, 6 h; inhibition, % at 7.5 µM; actives 1.3% (n = 300,000);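 active = mean replicate score, as percent of positive control median, at least 50; inconclusive = mean below 50 but one replicate at or above 50; inactive = mean and every replicate below 50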;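 note: strain carries kanamycin resistance gene driven by streptokinase promoter and grows in 40 µg/ml kanamycin; loss of luminescence reflects streptokinase promoter inhibition or plain growth inhibition; 0% = median of DMSO wells and 100% = positive control at its reference dose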
# V-ATPase pHluor – alters yeast V-ATPase proton transport; S. cerevisiae, pHLuorin cytosolic pH fluorescence; response, % at 10 µM; actives 0.37% (n = 350,000); AID 504577; in the data active = response mostly above about 7.3%, no sharp cut-off; inactive = mostly below about 5.4%; note: actives read high
# tim10-1 inh – inhibits growth of tim10-1 mutant yeast; S. cerevisiae tim10-1 ts strain growth, BacTiter-Glo, 24 h; inhibition, % at 20 µM; actives 2.2% (n = 330,000);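 active = inhibition of at least 40%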;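 note: mutant grown at 25 °C; 0% = DMSO wells with yeast and 100% = wells holding no yeast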
# tim10-1 conf – tim10-1 yeast growth inhibition, confirmed | shares compounds with tim10-1 inh | S. cerevisiae tim10-1 ts strain growth, BacTiter-Glo, 24 h | inhibition, % at 20 µM | actives 56% (n = 7,400) | AID 463213;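 active = inhibition of yeast growth at or above a set limit in either of two repeat tests at 20 µM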;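 note: tim10-1 mutant grown at permissive 25 °C to find synthetic lethal compounds; 0% = DMSO yeast wells and 100% = medium wells without yeast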
# Starred values were filed as active, the others as inactive; ? = inconclusive; nt = no result shown. Shown are actives, neighbours in structure and some others; about 4.6% of the full set was active somewhere.
SMILES,TIM10 inh,PfHsp90 yeast 2,tim23-1 inh,SKKanGAS inh,V-ATPase pHluor,tim10-1 inh,tim10-1 conf
CCCn1c(=O)c(C#N)cn(C2CC2)c1=O,6,16,9,2,-4,-4,nt
COc1ccc(-c2nn(C)c3sc(C(=O)NCc4ccco4)cc23)cc1OC,-31,-21,-20,5,5,-21,nt
O=C(c1cc(COc2cccc3cnccc23)on1)N1CCC(c2ccccc2Cl)C1 (stereo not drawn),12,8,32,17,4,51*,3
Cc1cc(C(=O)COC(=O)c2cccc(O)c2)c(C)n1C1CC1,-7,nt,1,nt,-3,1,nt
CC(=O)N[C@H]1[C@H](OCc2ccccc2F)O[C@H](COC(C)=O)[C@@H](OC(C)=O)[C@@H]1OC(C)=O,-5,-11,-11,0,5,-5,nt
Brc1ccc(-n2cc(-c3ccccc3)c3c(NN4CCOCC4)ncnc32)cc1,19,-22,18,9,-1,23,nt
CC(=O)Nc1ccc(OS(=O)(=O)c2ccc(C)cc2C)cc1,17,10,28,-2,-3,35,nt
Cc1ccccc1CN1CCN(C(=O)CC(C)C)CC1,-4,6,-1,-2,-2,-29,nt
COc1cccc(/C=C/C(=O)OCC(=O)c2c[nH]c3ccccc23)c1,5,-12,6,nt,2,-6,nt
CC1CN(S(=O)(=O)c2ccc(C(=O)Nc3nnc(-c4ccc5c(c4)CCCC5)o3)cc2)CC(C)O1 (stereo not drawn),7,-48,13,93*,-1,25,nt
COc1ccc2cc(/C=C3\SC(=S)NC3=O)c(N3CCOCC3)nc2c1,36,-41,45,40,3,42*,39*
COc1ccc2cc(C3CC(c4ccco4)=NN3S(=O)(=O)c3ccccc3)c(Cl)nc2c1 (stereo not drawn),21,12,21,14,0,47*,18
Cc1occc1-c1nnc(SCC(=O)NC2CCC(C)CC2)o1 (stereo not drawn),7,-11,19,nt,1,0,nt
Cc1c(C(=O)Nc2ccc3c(c2)OCCO3)sc2ncnc(N3CCCCC3C)c12 (stereo not drawn),5,-42,46,-17,0,46*,20
CC(=O)c1cccc(NC(=S)NC(=O)c2cccc(Cl)c2)c1,21,1,37,-2,-2,45*,15
CCCCn1c(=O)c(CCC(=O)OCC(=O)NCc2ccc(OC)c(OC)c2)nc2ccccc21,15,-22,15,8,-2,10,nt
COc1ccc(Cl)cc1Nc1nc(N)nc(C(F)(F)F)n1,26,nt,17,-6,0,48*,14
CCN=C1S/C(=C/c2ccc(-c3ccc(F)cc3)o2)C(=O)N1CC,5,17,22,-6,6,45*,29*
Cc1ccc(NC(=O)c2sc(N)nc2-c2ccc([N+](=O)[O-])cc2)cc1C,-12,-4,-10,-3,-4,-6,nt
C/C(=N\Nc1cc(-c2ccccc2)nc(-c2ccc(Br)cc2)n1)c1cccc(N)c1,18,nt,21,nt,0,22,nt
O=C(O)C1CCC(N2C(=O)c3c(Cl)c(Cl)c(Cl)c(Cl)c3C2=O)CC1 (stereo not drawn),nt,nt,nt,-1,nt,nt,nt
CCOC(=O)CC(=O)CSc1nc2c(cc1C#N)CCC2,-12,-20,6,2,0,-8,nt
Oc1ccc(Br)cc1/C=N/n1cnc2ccccc21,34,18,33,5,-2,42*,24
CC(=O)c1ccc(OC(=O)CCNC(=O)c2ccccc2)cc1,8,-44,21,nt,2,2,nt
O=C1S/C(=C/c2ccc(N3CCOCC3)o2)C(=O)N1Cc1ccc(F)cc1,24,26,25,-1,-1,42*,50*
Cc1ccc(CNC(=O)N[C@@H](Cc2ccccc2)C(=O)O)cc1,-13,-32,13,-7,6,10,nt
Cc1ccc(-c2noc(CN(C(=O)C(c3ccccc3)c3ccccc3)C(C)C)n2)cc1,17,8,16,1,1,41*,25
COc1ccc(C(=O)Nc2ccc(Cl)cc2C(=O)NCc2ccco2)cc1OC,16,-20,30,16,-3,43*,15
